# Compound activity: PubChem, several laboratories
# Compounds with a hit are over-represented: about 1.9% of the library has one in this group of screens.
# 14-3-3 Bad inh = disrupts binding of bovine 14-3-3 zeta to phospho-Bad peptide; actives 0.71% (n = 220,000); P63103; TR-FRET 14-3-3zeta/Dy647-pBad peptide displacement, 1 h; inhibition, % at 21.7 µM;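 active means inhibition above about 70%, limit read from the data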;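 further: 0% = full 14-3-3 plus peptide FRET controls and 100% = background without 14-3-3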
# eIF4H FP inh = inhibitors of RNA binding by human eIF4H; Q15056; eIF4H fluorescence polarization binding assay; inhibition, % at 35 µM; actives 0.94% (n = 290,000);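 further: calls also rest on retests at 20 µM and on dose response follow-up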
# PABP1 MLLE inh = inhibitors of microRNA-mediated deadenylation, human PABP1 MLLE binding. inhibition, % at 20 µM. P11940. actives 0.36% (n = 360,000). GST-MLLE / FITC-PAM2 fluorescence polarization. AID 588489; in the data active means inhibition above about 35%, passing the limit was not always enough;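 further: plate controls were DMSO wells with GST-MLLE for no effect and wells lacking GST-MLLE protein for full effect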
# PABP polyA inh = PABP-poly(A) binding inhibition; P11940; PABP-poly(A) RNA binding, fluorescence polarization; calls only at 35 µM; actives 1% (n = 290,000); AID 2014;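 further: calls also rest on retests at 20 µM and on dose response follow-up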
# eIF4E 4G PPI = eIF4E/eIF4G interaction inhibition in translation initiation; P63073+Q04637; TR-FRET eIF4E-eIF4GI(517-606) binding, 2 h; inhibition, % at 21.7 µM; actives 0.37% (n = 220,000); AID 782;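 active means inhibition above about 30%, limit read from the data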;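 further: 0% = full FRET control wells and 100% = background wells lacking eIF4GI fragment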
# Numbers without * were called inactive; i = inactive; ? = inconclusive; · = no result given; + = active, no number; [ ] = another dose, or the depositor's remark. Unless noted, how the calls were made is not given here.
SMILES,14-3-3 Bad inh,eIF4H FP inh,PABP1 MLLE inh,PABP polyA inh,eIF4E 4G PPI
CC1CCN(CC(O)COC2CC(C)CC(C)(C)C2)CC1 (centres undefined),·,·,1,·,·
O=c1cnn([C@@H]2O[C@H](CO)[C@@H](O)[C@H]2O)c(=O)[nH]1,-5,-6,0,i,94*
COc1cc2c(cc1N/C=C(\C#N)c1nc(-c3ccccc3)cs1)oc1ccccc12,86*,?,5,i,-5
Cn1c(SCC(=O)c2ccc(O)c(O)c2)nnc1-c1cccs1,22,50*,7,+,7
COc1cccc(CN2CCC2(C)C(=O)Nc2ccc3c(c2)OCO3)c1F (centres undefined),·,·,-4,·,·
Cc1cc(NS(=O)(=O)c2ccc(NC(=S)NC(=O)c3cccc(S(=O)(=O)N(C)C)c3)cc2)no1,-4,-9,30,i,-3
CN(C)c1ccc(CNCCC2CCOC(C)(C)C2)cc1 (centres undefined),92*,-10,·,i,-7
CCOC(=O)C(C)N1C(=O)S/C(=C\c2ccc(-c3ccccc3C(=O)O)o2)C1=O (centres undefined),·,101*,-6,+,·
CCCCNC(=O)c1sc(=S)n(-c2ccccc2OC)c1N,-8,2,45*,i,6
CN(C)CCNc1nc2sc3c(c2c(=O)n1-c1ccc(F)cc1)CCCCC3,5,18,-10,i,1
CN(/N=C/c1c[nH]c2ccccc12)c1cnn(-c2ccc(F)c(Cl)c2)c(=O)c1Cl,3,78*,-92,+,-7
Nc1nc2ccccc2[nH]1,·,-3,-53,i,·
O=C(/C=C/c1ccccc1[N+](=O)[O-])N1CCN(C(=O)c2ccco2)CC1,-8,4,-10,i,-2
CCN(CC)CCCC(C)NC(=O)c1ccc(C(F)(F)F)cc1 (centres undefined),-8,+,-4,+,1
Cc1cc(NC(=O)Cn2nc(-c3ccccc3F)ccc2=O)ccc1-n1cnnn1,-4,-1,8,i,-10
OC(c1ccc(F)cc1)c1nc(-c2cnc3ccccc3c2)cs1 (centres undefined),·,·,4,·,·
Cn1c(/C=C/c2ccc([N+](=O)[O-])o2)nc2ccccc2c1=O,-11,?,-17,+,2
O=C(N/N=C/c1ccc(Br)o1)/C(=C/c1ccc([N+](=O)[O-])cc1)NC(=O)c1ccccc1,3,-6,11,i,-1
NS(=O)(=O)c1ccc(-c2ccc(/C=C3\NC(=S)NC3=O)o2)cc1,·,79*,12,i,·
O=C(C[n+]1cc(Br)cc2ccccc21)c1ccc(Br)cc1,·,81,-33,+,·
COC(=O)c1cc(NC2c3ncccc3C(=O)N2Cc2ccccc2)cc(C(=O)OC)c1 (centres undefined),4,-12,-10,i,4
CC(Cc1c[nH]c2ccccc12)C(=O)NCc1ccco1 (centres undefined),·,99*,-4,i,·
NS(=O)(=O)c1ccc2c(c1)C1C=CCC1C(C1CC=CCC1)N2 (centres undefined),-13,53*,0,+,12
COC(=O)C1=C(C)N(Cc2ccccc2)C(=NCc2ccc(OC)cc2)N[C@H]1c1ccccc1,·,·,-117,·,·
Cc1ccc(OCCCC(=O)N(C)CC(=O)Nc2c(C)cccc2C)cc1,·,·,-40,·,·
SMILES,14-3-3 Bad inh,eIF4H FP inh,PABP1 MLLE inh,PABP polyA inh,eIF4E 4G PPI
O=C(O)c1cnn(-c2ccccc2)c1-c1ccncc1,·,57*,4,i,·
CCn1c(N)c(C(=O)NC2CCCCC2)sc1=S,-14,2,42*,i,0
COCCNCc1ccccc1[N+](=O)[O-],·,·,-1,·,·
O=C(NCc1ccco1)c1cc([N+](=O)[O-])ccc1N1CCOCC1,1,10,2,i,0
CC(=O)N1CCc2cc(Br)cc(S(=O)(=O)N3CCN(c4ccccn4)CC3)c21,·,-5,6,i,·
CCN(CC)S(=O)(=O)c1ccc(NC(=O)c2cccc3c2C(=O)N(CCOC)C3)cc1,84*[fluorescence artefact?],1,7,i,8
CCCC(C(=O)O)N1C(=O)/C(=C2\C(=O)N(C)c3ccccc32)SC1=S (centres undefined),·,2,30,i,·
Cc1ccc(CCNC(=O)c2coc3nc4ccccc4nc23)cc1,-27,73,-28,+,-69
Cc1ccc(/C=C/C(=O)c2ccc(C)cc2)cc1,-7,3,13,i,3
O=C(CSc1nnc(CNC(=O)c2ccccc2F)o1)Nc1ccc2c(c1)OCO2,-4,5,24,i,0
CCCCNC(=S)N(C)/N=C/c1ccc(OCc2ccc(C(=O)OC)cc2)c(OC)c1,-7,3,-9,+,3
CC1S/C(=N/N=C/c2ccco2)NC1=O (centres undefined),4,2,2,i,0
O=C(Nc1nnc(-c2cccs2)s1)c1cccc(F)c1,-8,-1,13,i,3
COc1cc2c(cc1OC)CN(C(=O)Cn1ccccc1=O)CC2,·,79*,-1,i,·
Cc1cccc(C(=O)NCCC(=O)Nc2nc(C)c(Cc3ccc4c(c3)OCO4)s2)c1,-3,+,-9,+,6
O=C1NC(=O)C(CC(=O)N(Cc2cccs2)C2(C(=O)NC3CCCCC3)CCCCC2)N1 (centres undefined),-2,+,7,+,1
O=C(O)c1ccc(Cl)c(S(=O)(=O)Nc2ccccc2C(=O)Nc2ccc(Cl)cc2)c1,·,1,4,i,·
COc1ccc(NS(=O)(=O)c2ccc(NC(=S)NC(=O)c3cccc(F)c3)cc2)nn1,-3,-2,38*,i,-5
c1csc(-c2nn3c(Cn4cnc5ccccc54)nnc3s2)c1,7,-9,31,i,33*
O=C1CCC[C@@H]2[C@H]3CCC[N+]4([O-])CCC[C@@H](CN12)[C@@H]34 (some centres undefined),·,0,-8,i,·
O=C1c2ccccc2CN1Cc1ccccc1,·,-10,-5,i,·
O=S(=O)(Nc1ccccc1)c1cccc2nsnc12,·,71*,10,i,·
O=C(Nc1ccc(Cl)cc1C(=O)N1CCOCC1)c1cccc([N+](=O)[O-])c1,-23,-6,·,i,2
Cc1csc(NC(=O)c2cc(-c3ccco3)nc3ccccc23)n1,11,88*,-16,+,6
Cc1ccc(NC(=O)C2CCCN(C(=O)c3ccc(Cl)cc3)C2)cc1C (centres undefined),0,-5,-4,i,2
O=C1C(Cl)=C(N2CCN(Cc3ccccc3)CC2)C(=O)N1c1ccccc1,-3,?,21,+,10
CC(=O)c1cccc(CN2CCC(n3nccc3NC(=O)c3ccc4c(c3)OCO4)CC2)c1,·,1,-5,i,·
CN1CCc2cc3c(c4c2[C@H]1[C@H](O)c1ccccc1-4)OCO3,2,109,68*,i,-2
COc1cc(C=C(c2nc3ccccc3s2)c2nc3ccccc3s2)cc(OC)c1O,-5,52*,-31,+,2
Cc1nc(NC(=S)NC(=O)c2ccco2)sc1C(=O)N(C)C,·,-4,41*,i,·
